# This is a sample that favours compounds with a hit; in the whole collection about 1.4% have one here.
# Vif-APOBEC3G blk – Vif-A3G binding inhibition; 410,000 tested, 0.076% active; Potency, µM (series often up to 46.1 µM), usual class: inhibitors; HeLa A3G-eYFP + Vif (tagged APOBEC3G with the HIV-1 protein that degrades it), YFP fluorescence, overnight; note: nearly all actives have a fitted effect of over 60% in size
# Target sequence (Q9HC16 whole entry, looked up): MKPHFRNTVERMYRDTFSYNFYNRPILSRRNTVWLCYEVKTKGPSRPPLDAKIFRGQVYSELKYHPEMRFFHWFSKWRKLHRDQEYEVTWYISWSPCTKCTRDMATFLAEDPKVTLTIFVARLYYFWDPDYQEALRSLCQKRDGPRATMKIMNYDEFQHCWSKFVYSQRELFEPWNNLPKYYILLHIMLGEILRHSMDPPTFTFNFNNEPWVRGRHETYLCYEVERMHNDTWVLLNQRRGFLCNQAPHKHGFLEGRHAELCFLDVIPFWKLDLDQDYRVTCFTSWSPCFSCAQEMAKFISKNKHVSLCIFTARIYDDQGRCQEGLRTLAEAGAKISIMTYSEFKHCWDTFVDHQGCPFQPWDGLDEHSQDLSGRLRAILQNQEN
#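 HeLa cells stably expressing Vif and C-terminally eYFP-tagged A3G, seeded overnight at 37 deg C, then exposed to compound by pintool overnight at 37 deg C. Rise in yellow fluorescence (Ex 488/Em 500-530, Acumen) marks blocked Vif-driven A3G degradation.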
# Akt phos inh – Akt phosphorylation inhibition. Neuro2A IGF-stimulated pAkt S473 HTRF, 20 min; hits give low values. activity change, % for hits at 50 µM. 360,000 tested, 0.32% active; in the data active = activity change below about -80%; inconclusive = mostly about -51% to -80%
#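 Neuro2A cells (4,500/well, DMEM with 0.5% FBS) were treated with compound at a single 50 µM final concentration, stimulated with 6 nM IGF for 20 min at 37 °C, and lysed. Phospho-Akt Ser473 was read by HTRF as 665/615 ratio ×10^4.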
# TSG101-PTAP inh – blocks PTAP/TSG101 interaction to inhibit HIV-1 budding; Q99816; Fluorescence polarization, FITC-PTAP peptide / Tsg101 binding; Potency, µM (titrated, usually from 115 µM), actives largely listed as inhibitors; 340,000 tested, under 10 active; active = well fitted inhibition curve with a large enough effect in the main read-out, with a control signal flat, not every such curve was filed as active; inconclusive = small, poorly fitted or top-dose-only effect, or effect the other way, or a change in a side signal; inactive = no such curve, though single readings can be large or run the other way
# Target sequence (Q99816 whole entry, looked up): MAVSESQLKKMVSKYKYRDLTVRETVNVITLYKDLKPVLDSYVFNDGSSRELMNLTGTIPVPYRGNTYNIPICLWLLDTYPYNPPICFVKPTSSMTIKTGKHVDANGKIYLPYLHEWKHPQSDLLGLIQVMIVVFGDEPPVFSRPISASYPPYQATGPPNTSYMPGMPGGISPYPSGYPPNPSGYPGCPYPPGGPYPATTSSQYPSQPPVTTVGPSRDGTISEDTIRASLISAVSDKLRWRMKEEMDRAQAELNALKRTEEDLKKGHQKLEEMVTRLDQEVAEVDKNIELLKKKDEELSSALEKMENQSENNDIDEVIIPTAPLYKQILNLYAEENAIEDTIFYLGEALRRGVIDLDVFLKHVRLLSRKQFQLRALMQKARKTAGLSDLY
#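 Compounds were pin-transferred onto Tsg101 binding domain (10 uM final) in HEPES pH 7.5 buffer, then FITC-PTAP peptide was added at 50 nM final. After 20 min at RT, polarization reported peptide displacement across a qHTS concentration series.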
# Vif-APOBEC3F blk – inhibitors of Vif-A3F interaction; Potency, µM (highest dose often 46.1 µM); HeLa A3F-eYFP + Vif (tagged APOBEC3F with the HIV-1 protein that degrades it), YFP fluorescence increase; 390,000 tested, 0.2% active; note: nearly all actives have a fitted effect of over 65% in size
#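 HeLa cells stably expressing A3F-eYFP plus Vif, plated and incubated overnight at 37 deg C, then exposed to compounds overnight at 37 deg C. Blocked degradation read as raised yellow fluorescence (Ex 488/Em 500-530).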
# ASM inhibitor – blocks human secretory acid sphingomyelinase. P17405. placental ASM, HMU-PC fluorogenic substrate, 60 min. Potency, µM (titrated, usually from 57.5 µM), actives largely listed as inhibitors. 340,000 tested, 0.006% active. AID 504937
#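 HMU-PC0 cleavage (9 uM final) by human placental ASM, 60 min at 37 °C following 10 min compound exposure at RT; stopped at pH 10, fluorescence Ex 386/Em 447 nm.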
# 12-LOX inh – ALOX12 (human) lipoxygenase inhibition. P18054. purified 12hLO, xylenol orange hydroperoxide absorbance. Potency, µM (top dose mostly 108 µM), most hits filed as inhibitors. 580,000 tested, 1.1% active
#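 Hydroperoxide product was detected by ferrous iron/xylenol orange as the 573 to 405 nm absorbance ratio. Arachidonic acid at 40 uM (final) was turned over for 30 min at room temperature by 150 nM human 12hLO, pH 7.0 Hepes buffer, after 15 min compound preincubation.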
# Hits are given with their value; i = inactive; ? = inconclusive; nt = not tested or not shown; ! = a repeat was not active. Unless noted, calls come from the whole dose curve; as a rule, active = well fitted curve in the direction sought with a large enough effect; inconclusive = small, poorly fitted or top-dose-only effect, or another doubt; inactive = no such curve, though single readings can be large; an effect the other way counts as inactive or inconclusive.
SMILES,Vif-APOBEC3G blk,Akt phos inh,TSG101-PTAP inh,Vif-APOBEC3F blk,ASM inhibitor,12-LOX inh
CCCCn1c(N)c(N(CC)C(=O)Cn2c(CC)nc3ccccc32)c(=O)[nH]c1=O,nt,nt,nt,nt,nt,25µM
O=[N+]([O-])c1cccc(N/N=C/c2cccc(O)c2O)c1,i,i,i,i,i,11.2µM
COC(=O)c1ccc2c(c1)NC(=O)c1ccccc1S2,i,i,i,i,i,i
Cc1ccc(NC(=O)COc2ccc(/C=N/NC(=O)CSCc3ccccc3)cc2)cc1,i,i,i,i,i,i
Cc1ccc(-c2noc([C@@H]3C[C@@H](O)CN3Cc3ncc[nH]3)n2)cc1F,nt,nt,nt,nt,nt,i
COc1cc(/C=N/N(C)c2ccccc2)cc(Cl)c1O,i,i,i,i,?,16µM
COC(=O)c1cccc(NC(=O)CSc2nnc(COc3ccccc3)n2C)c1,i,i,i,i,i,i
C=C(C)Cn1c(N2CCN(Cc3ccccc3F)CC2)nc2c1c(=O)[nH]c(=O)n2C,nt,nt,nt,nt,nt,i
CCC1(C)CC(C(N)=S)CCO1 (stereo unspecified),i,i,i,i,i,8.91µM
COc1ccc(Cc2nc(-c3ccc(Br)o3)no2)cc1,nt,nt,nt,nt,nt,i
O=[N+]([O-])c1cc(Cl)c2cccnc2c1O,i,i,?,?,i,?
CN1N=C2c3ccccc3CCCC2C1c1ccc(F)cc1 (stereo unspecified),i,i,i,i,i,40µM
Cc1cccc(Oc2c(C(F)(F)F)oc3cc(OC(=O)c4cncc(Br)c4)ccc3c2=O)c1,nt,nt,nt,nt,nt,8.91µM
CCCCNC(=O)CN1CCN(c2ncc(NC(=O)c3ccc(Cl)cc3)cc2C(=O)O)CC1,nt,nt,nt,nt,nt,35µM
CCCCC1CCC(=O)O1 (stereo unspecified),nt,nt,nt,nt,nt,i
CC1CCc2nc(NC(=O)Cc3n[nH]c(=O)c4ccccc34)sc2C1 (stereo unspecified),nt,nt,nt,nt,nt,i
O=C1OC(NC(=O)c2ccccc2)C(n2cc(CO)nn2)=C1Cl (stereo unspecified),i,-114.2%,i,i,i,i
[O-]/[N+](=C\c1ccncc1)c1ccc(Cl)cc1,nt,nt,nt,nt,nt,i
COc1cccc(/C=C2\SC(=S)N(C(Cc3ccccc3)C(=O)O)C2=O)c1 (stereo unspecified),i,i,i,i,i,45µM
CC1(Cc2ccc3c(c2)OCO3)CCCN(C(=O)CCCn2ccnc2)C1 (stereo unspecified),nt,nt,nt,nt,nt,i
CC(C)(C)c1ccc(-c2cc(C[C@H]3CNCC[C@H]3CC(=O)Nc3nccs3)no2)cc1,nt,nt,nt,nt,nt,i
O=C(NCC(c1ccccc1)N1CCCC1)c1nn(-c2ccccc2)c(=O)c2ccccc12 (stereo unspecified),nt,nt,nt,nt,nt,i
CCOc1ccc(Nc2nc(C)c(NC(=O)c3cccc(OC)c3)c(Nc3ccc(OCC)cc3)n2)cc1,i,nt,nt,i,nt,?
O=C(COc1ccccc1)NC(=S)Nc1cccc2c(O)cccc12,?,i,nt,?,nt,45µM
CCSc1oc(-c2ccc(F)cc2)nc1S(=O)(=O)c1ccc(C)cc1,i,nt,nt,i,nt,39.8µM!
SMILES,Vif-APOBEC3G blk,Akt phos inh,TSG101-PTAP inh,Vif-APOBEC3F blk,ASM inhibitor,12-LOX inh
O=C(CCN1CCN(C(=O)c2ccco2)CC1)Nc1ccc(F)cc1,i,i,i,i,i,i
N#C/C(=C\c1ccccc1[N+](=O)[O-])C(=O)NCc1ccccc1,i,i,i,12.6µM,i,?
COc1ccc2ccccc2c1C1CC(=O)N2CN(C)CSC2=C1C#N (stereo unspecified),i,i,i,i,i,?
Cc1oc(-c2ccc(F)cc2)cc1-c1nn2c(-c3ccco3)nnc2s1,nt,nt,nt,nt,nt,11.2µM
O=C(CCS(=O)(=O)c1ccc2c(c1)CCN2C(=O)C1CC1)NCc1ccc(F)cc1,nt,nt,nt,nt,nt,i
Cc1occc1C(=O)N(C)CC1CCCN(CCc2ccc(Cl)cc2)C1 (stereo unspecified),i,i,nt,i,nt,44.7µM
CCOC(=O)c1cccn1C1C(=O)N(Cc2ccc(C(F)(F)F)cc2)c2ccccc21 (stereo unspecified),nt,nt,nt,nt,nt,i
N#CC1(NC(=O)CSc2ncc(-c3ccc(F)cc3)o2)CCCCC1,nt,nt,nt,nt,nt,i
CCOC(=O)c1c(C)n(CC(=O)OC)c2ccc(O)cc12,nt,nt,nt,nt,nt,i
COc1ccc(NC(=S)NC(=O)/C=C/c2cccs2)cc1,i,i,i,i,i,i
N#C/C(=C\N1CCN(Cc2ccc3c(c2)OCO3)CC1)c1nc2ccccc2s1,?,i,?,28µM,i,i
COc1ccccc1S(=O)(=O)Cc1ccc(C(=O)N2CCN(c3ccccc3)CC2)o1,i,-124.0%,i,i,i,i
Oc1ccc(Nc2nc(-c3ccc(F)cc3F)cs2)cc1,nt,nt,nt,nt,nt,7.94µM
COC(=O)C1=C(C)N(Cc2ccc(Cl)cc2)C(=S)NC1c1ccc(Br)cc1 (stereo unspecified),nt,nt,nt,nt,nt,32µM
COc1ccc(-c2nnc3ccc(SCC(=O)N4CCN(c5ccccc5)CC4)nn23)cc1,i,i,i,i,i,32µM
C=CCNC(=S)N/N=C/c1cn(-c2ccccc2)nc1-c1ccc(OC)cc1,i,i,i,i,i,40µM
CC(C)(C)c1ccc(C2(C)NC(=O)N(Cc3coc(-c4cccs4)n3)C2=O)cc1 (stereo unspecified),nt,nt,nt,nt,nt,i
Cc1cccn2c(=O)cc(COc3ccccc3NC(=O)Nc3ccccc3F)nc12,nt,nt,nt,nt,nt,i
CSCC[C@H](NC(=O)[C@H](Cc1ccccc1)n1c(=O)[nH]c2ccccc2c1=O)C(=O)N1CCC[C@@H]1C(=O)O,10µM,i,i,i,i,i
C#CCNC(=O)C[C@@H]1c2nc(NC(=O)c3ccc(C(C)(C)C)cc3)sc2C[C@@H]2[C@](C)(CO)[C@H](O)CC[C@]21C,nt,nt,nt,nt,nt,i
Clc1ccc(C2Nc3cccc4cccc(c34)N2)cc1Cl,i,i,i,i,i,i
c1ccc(CNC[C@H]2COCc3nc4ccccc4n32)cc1,nt,nt,nt,nt,nt,i
Cc1nn(-c2ccccc2)c(C)c1/C=N/O,i,-111%,i,i,i,i
CN(CC(=O)Nc1ccc(Cl)c(C(F)(F)F)c1)Cc1cc(F)cc2c1OCOC2,nt,nt,nt,nt,nt,i
CC(C)(C)c1cc(C(=O)NCc2ccccc2)ccn1,i,-88%,i,i,i,i
SMILES,Vif-APOBEC3G blk,Akt phos inh,TSG101-PTAP inh,Vif-APOBEC3F blk,ASM inhibitor,12-LOX inh
O=C1NN(c2ccc(F)cc2)C(=O)/C1=C\C=C\c1ccco1,i,i,i,i,i,45µM
O=C(NCc1ccc(Cn2cccn2)cc1)c1cn[nH]c1-c1ccc(F)cc1,nt,nt,nt,nt,nt,i
CCc1ccc(NC(=O)/C(C#N)=C/c2cc3ccc(C)cc3nc2N2CCOCC2)cc1,i,i,?,7.9µM,i,i
CC(C)c1ccc(C2NC(C(=O)O)CS2)cc1 (stereo unspecified),i,-105%,i,i,i,?
C[C@H](NC[C@H](O)CP(=O)(O)Cc1ccccc1)c1ccc(Cl)c(Cl)c1,nt,nt,nt,nt,nt,20µM!
O=C(O)CN1C(=O)/C(=C\c2cc(Br)ccc2OCc2ccc([N+](=O)[O-])cc2)SC1=S,i,i,i,i,i,8.91µM
Cc1ccc(-c2nc(S(=O)(=O)c3ccc(C)cc3)c(SCC(=O)Nc3ccc(F)cc3)o2)cc1,i,nt,nt,i,nt,?
CN(C)c1ccc(-c2csc(C(O)(c3ccccc3)C(F)(F)F)n2)cc1 (stereo unspecified),i,i,nt,nt,nt,18µM
CSC(=S)NN=C1CCCC1,nt,nt,nt,nt,nt,i
CN(C)Cc1cc(C(C)(C)C)c(O)c(C(C)(C)C)c1,i,i,i,i,i,i
CCOC(=O)NC(=O)/C(C#N)=N\Nc1cccc(Cl)c1,i,i,i,i,i,0.398µM

# Screening data as filed in PubChem BioAssay.
